FXN GAA850 act = activators of GAA850 frataxin (FXN) promoter; activation, % at 6 µM; HEK293 lucGAA850 FXN promoter luciferase reporter, 24 h; percent of 10 µM SAHA response; 0.56% of 360,000 active; AID 540364;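 active = activation above the average of all compounds screened plus 3 SD, cutoff fixed separately per campaign, cut at about 7.5% in these data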;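 note: 0% = DMSO wells and 100% = 10 µM SAHA wells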
SMARCA2 activ = increases SMARCA2 function in MMTV reporter cells. MG213 cells, MMTV-luciferase reporter, dexamethasone, overnight. activation, % at 9.1 µM. 1% of 370,000 active; in the data active = activation above about 7.8%;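 note: 0% = vehicle wells and 100% = reference activator wells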
Gli-Sufu antag = blocks Gli-Sufu signaling in a luciferase reporter; Sufu-KO-LIGHT fibroblasts, Gli luciferase reporter luminescence; inhibition, % at 5 µM; 0.74% of 340,000 active; AID 588413;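 active = inhibition above about 55%, limit read from the data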;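 note: 0% = DMSO-treated cells and 100% = wells with medium but no cells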
GalR3 antagonist = antagonists of human GalR3. inhibition, % at 3 µM. AID 651719. HEK293 GalR3-CNG cAMP membrane potential fluorescence; galR3 body fused to GalR1 C-terminus. 0.44% of 360,000 active;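 active = inhibition above the screen-wide average plus 3 SD, cut at about 13% in these data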;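 note: forskolin and galanin both at EC90 stimulate the cells; cAMP rise reported by CNG channel membrane potential dye signal; 0% = forskolin plus galanin with DMSO and 100% = forskolin alone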
Target sequence (O60755 1-299 limits assumed): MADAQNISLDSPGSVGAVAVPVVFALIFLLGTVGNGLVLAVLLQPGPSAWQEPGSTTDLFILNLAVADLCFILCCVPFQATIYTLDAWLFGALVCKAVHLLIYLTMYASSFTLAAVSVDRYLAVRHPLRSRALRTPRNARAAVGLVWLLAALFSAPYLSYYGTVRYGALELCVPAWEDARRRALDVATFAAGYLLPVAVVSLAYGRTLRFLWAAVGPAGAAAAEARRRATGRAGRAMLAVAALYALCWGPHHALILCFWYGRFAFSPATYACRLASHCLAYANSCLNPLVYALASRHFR
Cardio protect = protects H9c2 cardiomyocytes from peroxide injury; H2O2 injury protection, ATPLite, 2 h; protection from H2O2 cell death, % at 20 µM; 0.63% of 360,000 active; AID 588492;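 active = compounds giving at least 50% protection of heart cells from peroxide-induced death in the single-dose screen, raw or plate-pattern-corrected value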;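 note: 0% = DMSO wells with peroxide and 100% = DMSO wells without peroxide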
COUP-TFII inh = inhibitors of human COUP-TFII (NR2F2); P24468; HEK293T NGFI-A luciferase reporter, luminescence; inhibition, % at 8.6 µM; 0.7% of 370,000 active; AID 686940;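 active = inhibition above a per-plate cutoff, mean inhibition of test wells between control levels plus 3 SD, cut at about 38% in these data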;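 note: cells cotransfected with COUP-TFII expression vector driving the NGFI-A reporter; 0% = median of COUP-TF2 test wells and 100% = reporter-only cells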
SMARCA2 conf = confirmation of SMARCA2 (BRM) function activators. 30% of 3,500 active. activation, % at 9.1 µM. MG213 cells, MMTV-luciferase with dexamethasone, luminescence, overnight; MG213 cells expressing E1A, Rb sequestered; DMSO wells 0%, reference activator 100%. shares compounds with SMARCA2 activ. AID 652260;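 active = activation above its plate's cutoff, the mean activation of tested wells plus 3 SD, cut at about 7.9% in these data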
VP16 Luc act = activates GAL4-VP16 luciferase, flagging SMARCA2 activator hits | shares compounds with SMARCA2 activ | HEK293 GAL4-VP16 pG5luc reporter, luciferase luminescence; scaled: DMSO wells 0%, SAHA wells 100% | activation, % at 9.1 µM | 41% of 3,500 active | AID 686939;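 active = activation above the solvent-only control well mean plus 3 SD, averaged across control plates, cut at about 5.2% in these data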
Starred values were filed as active, the others as inactive; . = not tested or not shown. Shown are actives, neighbours in structure and some others; about 3.4% of the full set was active somewhere.

SMILES | FXN GAA850 act | SMARCA2 activ | Gli-Sufu antag | GalR3 antagonist | Cardio protect | COUP-TFII inh | SMARCA2 conf | VP16 Luc act
C=CCn1c(-c2ccc(S(=O)(=O)N3CCOCC3)cc2)csc1=Nc1ccccc1 | -2.0 | -6.1 | 23.8 | -2.8 | -21.6 | -6.8 | . | .
CC1(N=Cc2cc(Cl)ccc2O)COP(=O)(Nc2ccccc2)OC1 (centres undefined) | -3.8 | 8.2* | 12.4 | -5.6 | 32.3 | 12.0 | -1.3 | 0.9
OCCCNc1ncnc2c1ncn2[C@H]1CN(Cc2ccc(-c3ccccc3)cc2)C[C@@H](CO)O1 | -1.8 | -2.3 | . | -4.5 | -4.3 | 13.0 | . | .
CCN(CC)C(=O)c1cccc(-c2csc(C(C)(O)c3ccc(OC)cc3)n2)c1 (centres undefined) | -6.1 | -5.2 | . | -9.9 | -3.9 | 15.8 | . | .
CCO[C@@H]1OC(C(=O)NCc2nc3ccccc3[nH]2)=C[C@H](c2coc3ccccc3c2=O)[C@H]1CCCO | -0.5 | -1.4 | 3.7 | -3.4 | 2.7 | -12.5 | . | .
Cc1cccc(Cn2cc(COC(=O)N3CCCC3)nn2)c1 | . | -4.4 | . | . | . | 10.1 | . | .
O=C(CSc1cccc[n+]1[O-])Nc1cc2c(cc1Cl)C(=O)c1ccccc1C2=O | 3.9 | 12.1* | -57.0 | -3.8 | -7.5 | -52.3 | 13.1* | 7.3*
Cc1ccsc1C(=O)Nc1ccc(OCc2ccccc2)cc1 | 2.3 | 8.6* | -119.0 | -4.1 | -3.1 | -30.2 | 4.5 | 6.6*
COc1ccccc1Cn1c(-c2ccco2)nc2nc3ccccc3nc21 | 2.3 | 8.6* | -3.3 | -6.0 | -3.4 | -10.6 | 3.6 | 0.8
Cc1ccc(NNC(=O)c2c(C)noc2C)cc1Cl | 0.8 | 11.9* | 45.1 | -5.9 | -5.8 | 6.5 | -1.0 | 1.4
Cc1ccc(NC(=O)Cc2ccc(-c3ccccc3)cc2)nc1 | 2.6 | 0.3 | -10.8 | -6.0 | -9.1 | -9.9 | . | .
c1ccc(CSc2nnc(NC3CCCCC3)s2)cc1 | 4.3 | 15.5* | . | -6.4 | -10.7 | -39.5 | 6.2 | 8.6*
COc1ccc(N2C(=O)CSC23C(=O)Nc2ccccc23)cc1 (centres undefined) | -1.6 | 8.6* | -8.7 | -3.9 | 1.2 | 9.7 | -1.6 | 3.6
Cc1noc(C)c1CSc1nc2ccccc2[nH]1 | 1.5 | -1.3 | 14.4 | 1.9 | 0.8 | -13.4 | . | .
COc1c(F)c(F)c(C(=O)Nc2ccccc2N2CCN(C(C)=O)CC2)c(F)c1F | -0.9 | 0.9 | 0.4 | 3.0 | 8.8 | -6.7 | . | .
Cc1ccc(C(=O)NNC(=O)Cc2cccs2)cc1 | 2.5 | 9.1* | -6.6 | -9.8 | -2.1 | -7.0 | 2.5 | 1.7
O=C(Nc1ccc(Cl)cn1)c1cccc2c(Br)cccc12 | -1.3 | -0.4 | -8.5 | -13.2 | 0.6 | -9.6 | . | .
CCOC(=O)c1cnn(-c2cccc(Cl)c2)c1N | 4.5 | 9.4* | -16.4 | -3.2 | -3.9 | -1.1 | 5.7 | 1.6
O=C(Nc1ccccc1)c1nccn1Cc1ccc(F)cc1 | 3.4 | 9.9* | -33.2 | -3.6 | -3.4 | 3.3 | 3.5 | 3.0
CC(=O)Nc1sc2c(c1-c1nc3ccccc3s1)CCOC2 | . | . | . | . | . | -76.4 | . | .
CCOC(=O)C1CCCN(S(=O)(=O)c2ccc(C)cc2)C1 (centres undefined) | 0.8 | -3.3 | 3.9 | -7.8 | 2.5 | 2.8 | . | .
O=C(CNC(=O)c1cccs1)c1ccc(Cl)cc1 | 4.2 | 8.8* | -74.6 | -6.4 | -7.5 | -47.2 | 10.2* | 11.8*
COc1ccc(NC(=O)/C=C/c2ccco2)cn1 | 5.1 | 3.2 | -50.4 | -2.5 | -7.8 | -16.7 | . | .
Cc1ccc(S(=O)(=O)N2CCOCC2)cc1C(=O)NCc1cccnc1 | 1.0 | 10.2* | 3.7 | 0.8 | -1.7 | -12.3 | 0.2 | 0.9
O=C(Nc1nc(-c2ccccc2)cs1)C1CCCN(S(=O)(=O)c2cccc([N+](=O)[O-])c2)C1 (centres undefined) | -1.6 | -4.1 | 2.4 | -7.4 | -6.8 | 17.4 | . | .
CCN1CCCC1CNC(=O)C(=O)Nc1ccccc1 (centres undefined) | 3.7 | 10.7* | 15.5 | -1.5 | 10.1 | -32.3 | 2.2 | 6.1*
Nc1cc(N)nc(SCCc2ccccc2)n1 | 3.3 | 9.5* | -27.6 | -6.2 | -0.6 | -36.9 | 2.5 | 1.2

Screening data as filed in PubChem.
